Screens (PubChem BioAssay)
An excerpt weighted towards active compounds, which were near 19% of everything screened.
HT1080-NT tox: kills 2HG-producing HT-1080-NT fibrosarcoma cells; 360,000 compounds, 1.6% hits; AID 686970; Potency, µM (series often up to 46.1 µM), for the others: top-dose activity, negative = less viability, actives largely listed as cytotoxic; HT-1080-NT fibrosarcoma viability, CellTiter-Glo ATP luminescence, 48 h;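 further: NT is the 2HG producing partner of a matched IDH1 knockdown line; potency means the concentration at half of the fitted maximal effect; 0% = DMSO-treated cells and -100% = media-only wells without cells; nearly all actives have a fitted effect of over 55% in size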
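Luminescent CellTiter-Glo readout after 48 hours of compound exposure at 37 degrees C defined viability of HT-1080-NT cells. Activity was normalized to DMSO wells and cell-free media wells; concentration-response curves were fitted and assigned curve classes.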
HT1080 IDH1KD tx: toxicity to HT-1080 IDH1 knockdown cells (counter line) | HT-1080 IDH1 knockdown viability, ATP luminescence, 48 h | Potency, µM (series often up to 46.1 µM), without a hit: at the top dose activity, negative = toxicity, actives largely listed as cytotoxic | 360,000 compounds, 2% hits;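 further: potency means the concentration at half of the fitted maximal effect; 0% = DMSO wells and -100% = cell-free medium wells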
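HT-1080-IDH1KD cells (IDH1 knocked down), 750/well in RPMI with 5% FBS, treated with compound 48 h at 37 degrees C. Viability by CellTiter-Glo luminescence, normalised to DMSO and no-cell wells; concentration-response curves classed.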
DT40 TDP1 CPT: growth inhibition of DT40 Tdp1-/-;hTDP1 cells with camptothecin (screen for TDP1 inhibitors) | chicken DT40 Tdp1-/-;hTDP1 cells + 20 nM CPT, ATP luminescence, 48 h | Potency, µM (doses to about 46.2 µM), for inactives: top-dose activity change, negative = growth inhibition, most hits filed as inhibitors | 420,000 compounds, 12% hits | AID 686979; further: potency means the concentration at half of the fitted maximal effect; nearly all actives have a fitted effect of over 55% in size
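Cell growth measured by CellTiter-Glo luminescence after a minimum 48 h, 37 C compound exposure with 20 nM CPT in Tdp1-knockout DT40 cells stably expressing hTDP1, seeded 400/well; qHTS titration format.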
TDP1 cell noCPT: qHTS for Inhibitors of human tyrosyl-DNA phosphodiesterase 1 (TDP1): qHTS in cells in absence of CPT | Potency, µM (doses to about 46.2 µM), for inactives: at the top dose activity change, negative = growth inhibition, actives largely listed as inhibitors | 420,000 compounds, 15% hits | AID 686978, 2013 | DT40 Tdp1-/- hTDP1 cells, no CPT, ATP luminescence, 48 h; further: potency means the concentration at half of the fitted maximal effect; nearly all actives have a fitted effect of over 55% in size
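Growth kinetics read by CellTiter-Glo luminescence after ≥48 hr at 37 °C. Cells: DT40 Tdp1-/- stably carrying human TDP1, 400 per well, compound exposure in the absence of CPT (DMSO vehicle).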
IL1B secr inh: inhibitors of inflammasome signaling (IL-1 beta secretion); AID 743279; 360,000 compounds, 4.7% hits; activity change, % at 57.5 µM; THP-1 LPS/ATP IL-1B secretion, AlphaLISA, 16 h; hits give low values; in the data active means activity change below about -50%; inconclusive means mostly about -30% to -49%
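Secreted IL-1B measured by AlphaLISA bead assay after 16 h compound exposure of THP-1 cells; compounds (final up to 57.5 uM) added 1 h before LPS (250 ng/mL) and ATP (1.25 mM) stimulation; lower signal means less secretion.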
An asterisk follows results filed as active; ? = inconclusive; nt = no result shown; [ ] = another dose, or the depositor's remark. Unless noted, the call rests on the fitted dose curve; in most records, active means well fitted curve in the direction sought with a large enough effect; inconclusive means small, poorly fitted or top-dose-only effect, or another doubt; inactive means no such curve, though single readings can be large; an effect the other way counts as inactive or inconclusive. Unless noted, on the % scale 0 is the no-effect control and ±100 the full control effect.

SMILES | HT1080-NT tox | HT1080 IDH1KD tx | DT40 TDP1 CPT | TDP1 cell noCPT | IL1B secr inh
Cc1ccc(-n2c(SCCC(C)C)nc3sc4c(c3c2=O)CC(C)(C)OC4)cc1 | nt | nt | -28% | -9% | nt
O=C(COC(=O)c1ccc(S(=O)(=O)N2CCCC2)cc1)Nc1ccc(N2CCOCC2)cc1 | 16% | -7% | 18µM* | ? | 31
C/C(=N\NC(=O)c1ccc(CN(C)S(=O)(=O)c2ccc(C)cc2)cc1)c1ccc(OC(F)F)cc1 | -18% | -29% | ? | 1.5µM* | 31
CCc1nc2c(OCc3ccc(F)cc3)cccn2c1N(C)C(=O)c1ccncc1 | 1% | 15% | -13% | -29% | 13
COc1ccc(N=Cc2nc(-c3ccccc3)oc2OC(C)=O)cc1 | 1% | 0% | ? | 13µM* | -9
CCOc1c(CNCCSc2nnnn2C)cccc1OC | nt | nt | -2% | 5% | nt
Cc1oc(-c2ccc(Cl)cc2)nc1CS(=O)CC(=O)NCCCN1CCN(Cc2ccccc2)CC1 (centres undefined) | ? | ? | 15µM* | ? | -80*
COCCCNC(=O)C[C@H]1C[C@H](C(=O)N2CCCCC2)[C@@]2(CCc3ccccc3)c3[nH]c4cc(CCC(=O)N(C)C)ccc4c3CCN2C1=O | 3% | 9% | -20% | -26% | -14
CCCNC(=O)c1ccc(COc2ccc(C(C)(C)C)cc2)o1 | ? | -19% | ? | 13µM* | -69*
Cc1ncc2c(c1CNC(=O)c1ccc3c(c1)OCO3)CCN(C(=O)c1ccoc1)C2 | nt | nt | 2%[9.04 µM] | -13% | nt
S=C1NC2=C(CCC/C2=C\c2ccccc2)C(c2ccccc2)N1 (centres undefined) | 4% | 3% | ? | 15µM* | -1
CCOc1ccc(C2NC(=O)NC(C)=C2C(=O)OCc2ccccc2)cc1 (centres undefined) | ? | ? | -29% | ? | ?
CCC/C(C#CCCN1C(=O)c2ccccc2C1=O)=C1/c2ccccc2C(=O)N1c1ccccc1 | -3% | -1% | 18µM* | ? | -23
COc1ccc(-c2[nH]c(-c3ccc(F)cc3)nc2SCC(=O)NC2CCCC2)cc1 | -17% | -29% | ? | ? | -14
Cc1ccc(C(=O)N2CCc3cc4c(cc3C2C)OCCCO4)cc1 (centres undefined) | ? | ? | 23µM* | ? | -16
Cc1nc2cc(C(F)(F)F)ccc2n1C | 17% | 5% | 6% | -7% | 13
Cc1c(Cl)cccc1Nc1ncccc1C(=O)O | -1% | -5% | ? | ? | 36
Cc1ccc(NC(=O)c2ccc(C)cc2)cc1 | 9% | 23% | 4% | -7% | -2
CC(C)C[C@@H](N)C(=O)O | nt | nt | -21% | -25% | nt
CCOc1ccc(C(=O)OCC(=O)NC2CCCC2)cc1OCC | -9% | -12% | 9% | -5% | 78
Fc1ccc(Br)cc1C1C=C(c2ccc(Br)s2)Nc2ncnn21 (centres undefined) | 1.3µM* | 1.2µM* | 0.92µM* | 0.65µM* | -11
CCn1c(SCC(=O)NCc2ccco2)nc2ccccc2c1=O | 3% | 1% | -4% | -1% | 0
CCN(CC)CCCNc1nc2cc(OC)c(OC)cc2c2nc(-c3cccnc3)nn12 | -3% | -1% | 15µM* | 13µM* | -90*
Cc1cc(Br)ccc1NC(=O)c1c(C)oc2ncnc(N3CCCCC3)c12 | nt | nt | 16µM* | 16µM* | nt
Cc1cccc(C(O)(C(=O)NNc2ccc3ccccc3n2)c2cccc(C)c2)c1 | ? | ? | 6.5µM* | 6.5µM* | 22
SMILES | HT1080-NT tox | HT1080 IDH1KD tx | DT40 TDP1 CPT | TDP1 cell noCPT | IL1B secr inh
CN1C(=O)c2cccc3c(S(N)(=O)=O)ccc1c23 | -2% | -1% | -27% | -3% | -88*
Cc1ccc(C(=O)Oc2oc(-c3ccco3)nc2C=Nc2ccc(Cl)cc2)cc1 | -3% | -8% | 18µM* | 23µM* | -51*
Cc1c(C#N)c(NC(=O)CCl)n(Cc2cccs2)c1C | 16µM* | ? | 5.2µM* | 2.6µM* | -105*
COc1ccc(OC)c(NC(=O)c2cc3oc4ccccc4c3cc2O)c1 | ? | ? | ? | 16µM* | 31
Fc1ccc(-c2ccnc(=S)[nH]2)cc1 | 7% | -5% | 21µM* | ? | 0
CCn1cc2c(c1-c1cccc(C)c1)c(=O)n(C)c(=O)n2C | -3%[9.24 µM] | 2% | -9% | -25% | 25
COc1ccc(N(Cc2cccs2)C(=O)c2ccco2)cc1 | nt | nt | 23µM* | ? | nt
CC1=NN(C(N)=S)C(=O)C1N=Nc1ccc(F)cc1 (centres undefined) | -6% | 1% | -24% | ? | -8
Cc1cnc(/C=C/c2ccc(N(C)C)cc2)cn1 | nt | nt | 3.2µM* | 2.8µM* | nt
CCN(CC)S(=O)(=O)c1cc(NC(=O)C(C)N(C)CC(=O)Nc2c(C)cccc2C)ccc1C (centres undefined) | -2% | -4% | 26µM* | 18µM* | -3
CCc1c(C)sc2nc(C(C)C)nc(SCC(=O)N3CCc4ccccc4C3)c12 | 1% | 9% | ? | 21µM* | -67*
COc1cc(NC(=O)c2ccc(N)nc2)cc(C(=O)Nc2cccc(C(F)(F)F)c2)c1 | -7% | -14% | ? | 16µM* | -11
COc1cccc(NC(=O)c2cc(OC)c(OC)c(OC)c2Br)c1 | 4% | 3% | 0% | -5% | -7
Cc1ccc(NC(=O)c2ccc(Cl)cc2[N+](=O)[O-])nc1 | 5.8µM* | 4.6µM* | 3.3µM* | 3.3µM* | 37
Cc1ccnc(SCC(=O)N2CCN(C(c3ccccc3)c3ccccc3)CC2)n1 | 3% | 14% | 23µM* | 16µM* | -9
COc1cccc(N=c2oc3ccc(OC)cc3cc2-c2nc3ccccc3[nH]2)c1 | -21% | ? | ? | ? | 60
O=C(Nc1ccc(Cl)c(C(F)(F)F)c1)c1ccncc1 | -9% | -16% | ? | 15µM* | -9
